Compound activity (PubChem)
Cruzain noTriton: qHTS Assay for Promiscuous and Specific Inhibitors of Cruzain (without detergent) | AID 1476, 2009 | purified cruzain, Z-FR-AMC fluorescence, no detergent | Potency, µM, hits mostly inhibitors | actives 2.3% (n = 200,000) | Cruzipain (Trypanosoma cruzi), P25779; further: nearly all actives have a fitted effect of over 40% in size
Target sequence (P25779 123-467 limits assumed): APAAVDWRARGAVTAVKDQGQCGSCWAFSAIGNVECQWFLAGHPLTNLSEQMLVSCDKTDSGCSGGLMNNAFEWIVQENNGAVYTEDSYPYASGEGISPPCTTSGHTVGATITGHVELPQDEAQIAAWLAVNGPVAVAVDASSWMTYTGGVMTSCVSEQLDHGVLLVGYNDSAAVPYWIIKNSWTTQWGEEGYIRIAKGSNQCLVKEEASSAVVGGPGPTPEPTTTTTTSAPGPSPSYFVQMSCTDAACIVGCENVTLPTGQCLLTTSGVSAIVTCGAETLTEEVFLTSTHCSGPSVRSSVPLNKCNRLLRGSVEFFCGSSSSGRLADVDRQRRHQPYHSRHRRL
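Detergent-free condition (0.00005% Triton X-100) in acetate buffer pH 5.5 with DTT. 1.5 nM enzyme and compound were pre-mixed 15 min, then 2 uM Z-FR-AMC substrate added; reaction progress from fluorescence change between first and third reads (60 s).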
Cruzain Triton: qHTS Assay for Promiscuous and Specific Inhibitors of Cruzain (with detergent); AID 1478, 2009; actives 0.43% (n = 200,000); Potency, µM, usual class: inhibitors; purified cruzain, Z-FR-AMC fluorescence, 0.01% Triton; further: nearly all actives have a fitted effect of over 40% in size
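Compounds were screened in titration against cruzain (1.5 nM) with 0.01% Triton X-100 to counter colloidal aggregation. Activity was the AMC fluorescence increase over 60 s after adding 2 uM Z-FR-AMC at pH 5.5.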
NS1 function inh: qHTS Assay for Inhibitors of Influenza NS1 Protein Function | Potency, µM (highest dose often 46.1 µM) | actives 0.4% (n = 270,000) | AID 2326, 2010; calls by dose curve; further: actives are rising curves; nearly all actives have a fitted effect of over 50% in size
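S. cerevisiae expressing influenza A NS1, grown in glucose, washed, then diluted 1:100 into pH 6.0 -URA galactose medium with 23 nl compound. Growth recovery read as OD600; NS1-free strain serves as control.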
Numbers stand for hits; n = inactive; u = inconclusive; x = not tested or not shown; ! = repeats disagree. Shown is part of a subset that was picked to be rich in hits. Unless noted, the call rests on the fitted dose curve; in most records, active means well fitted curve in the direction sought with a large enough effect; inconclusive means small, poorly fitted or top-dose-only effect, or another doubt; inactive means no such curve, though single readings can be large; an effect the other way counts as inactive or inconclusive.

SMILES	Cruzain noTriton	Cruzain Triton	NS1 function inh
CN(C)S(=O)(=O)c1cccc(N=C2NN=C(c3ccccc3)CS2)c1	32µM	n	n
Cc1ccc(Cn2c(C(=O)Nc3cccc(Cl)c3)cc3sccc32)cc1	25µM	n	x
COc1ccc(OCc2nc(C#N)c(NCc3ccccc3Cl)o2)cc1	n	n	x
CCC(C)NC(=O)Cn1c(=O)c2cccn2c2ccc(F)cc21 (stereo not given)	n	n	x
CCOC(=O)c1c(-c2cccc([N+](=O)[O-])c2)csc1NC(=O)CCCOc1ccccc1	32µM	n	n
Cc1cc2nc(/N=C(\N)NC(=O)N3c4ccccc4Sc4ccccc43)nc(C)c2cc1C	16µM	n	n
O=C(NC1=NCCS1)c1cc(-c2ccc(-c3ccccc3)cc2)nc2ccccc12	7.9µM	n	n
COc1cc2c(cc1OC)-c1cc3cc(OC)c(OC)cc3c(=O)n1CC2	u	n	x
CCCc1nn2c(=O)cc(COC(=O)c3cccc(NC(=O)COc4ccccc4C)c3)nc2s1	n	n	x
CS(=O)(=O)N1CCN(c2ccccc2NC(=O)c2ccc3ccccc3c2)CC1	20µM	n	n
COc1cccc(NC(=O)/C(C#N)=C/c2c(C)n(Cc3ccccc3)c3ccccc23)c1	7.94µM	n	x
c1cncc(CNc2cc(-c3ccc4c(c3)OCO4)ncn2)c1	n	n	x
O=c1c(-c2cc(F)cc(F)c2)nc2cncnc2n1-c1ccccc1	n	n	x
Nc1nc(NCC2CCC(CNS(=O)(=O)c3cccc4ccccc34)CC2)nc2ccccc12 (stereo not given)	u	n	x
COc1cc(O)ccc1-c1nc2ccc(Br)cn2c1Nc1ccccc1C	n	n	x
Cc1nn(-c2ccccc2)c(N2CCCC2)c1/C=N/O	n	n	n
CN(CC1CCCO1)S(=O)(=O)c1ccc(C(=O)Nc2nnc(-c3ccccc3)o2)cc1 (stereo not given)	x	x	n
C/C(=N\N1CCN(c2ccc(Cl)cc2)CC1)c1cccc([N+](=O)[O-])c1	x	x	n
O=C(CN1CCN(c2ccccc2)CC1)Nc1nnc(-c2ccccc2)s1	n	n	n
CCCCCn1c(N)c(-c2nc3ccccc3o2)c2c([N+](=O)[O-])nn(CC)c(=O)c21	10µM	n	n
O=C1OC(c2ccc(F)cc2)=N/C1=C\C=C/c1ccccc1	x	x	n
COc1ccc(OC)c(S(=O)(=O)n2ccnc2)c1	x	x	n
O=C(NC(=S)Nc1cc(-c2nc3ccccc3[nH]2)ccc1Cl)c1ccc2c(c1)OCO2	31.6µM	17.8µM	n
COc1ccccc1NC(=O)c1c(NC(=O)c2ccco2)sc2c1CCC(C(C)(C)C)C2 (stereo not given)	n	n	x
O=C(c1ccc(S(=O)(=O)N2CCCCC2)cc1)c1nnc(-c2ccc(Cl)cc2)o1	n	n	n
SMILES	Cruzain noTriton	Cruzain Triton	NS1 function inh
O=C(Oc1ccc(OC(=O)c2ccco2)c(S(=O)(=O)c2ccc(Br)cc2)c1)c1ccco1	25µM	n	n
Cc1nnc(SCC(=O)Nc2ccc(Br)cc2)[nH]c1=O	n	n	x
Cc1ccc2nc(/C(C#N)=C\c3ccc([N+](=O)[O-])o3)[nH]c2c1	u	n	n
O=C(NCCCc1nc2ccccc2n1Cc1ccccc1Cl)C1CCCCC1	n	n	x
CC(=O)COc1cc(C)cc2oc(=O)cc(-c3ccccc3)c12	x	x	n
O=C1OC(c2ccco2)=N/C1=C\c1ccc(-c2cccc(C(F)(F)F)c2)o1	12.6µM	n	n
CCNC(=S)NNC(=O)c1cc(-c2ccc(OC)cc2)nc2ccccc12	n	n	n
Cc1ccc(S(=O)(=O)N(C)c2ccc(OCC(=O)Nc3nc4ccccc4s3)cc2)cc1	u	n	n
O=C(CSC1=NCCN1)C1COc2ccccc2O1 (stereo not given)	1.3µM	n	n
Cc1cccc2cc(COC(=O)C3CCCO3)c(=O)[nH]c12 (stereo not given)	1.6µM	n	n
O=S(=O)(Nc1ccc2c(c1)nc1n2CCN(Cc2ccccc2)C1)c1ccccc1	u	n	n
O=C(CSc1nc2cc(Cl)ccc2c(=O)n1Cc1ccco1)Nc1ccc(S(=O)(=O)N2CCOCC2)cc1	u	n	u
O=C(CN1c2ccccc2Sc2ccccc21)NNC(=S)Nc1ccc(Cl)cc1	x	x	n
C[N+]1(C)CC[C@@H](OC(=O)[C@@](O)(c2ccccc2)C2CCCC2)C1	n	n	x
COc1c(C(C)(C)C)cc([N+](=O)[O-])c(C)c1[N+](=O)[O-]	n	n	x
CN(C)c1ccc(/C=C2\SC(=O)N(CC(O)Cn3c4ccccc4c4ccccc43)C2=O)cc1 (stereo not given)	5µM	n	n
S=P(C1CCCCC1)(C1CCCCC1)[C@H](c1cccnc1)N1CCCC1	n	n	n
Cc1cn2c(=O)cc(COC(=O)COc3ccccc3C)nc2s1	n	n	x
O=C(CCCN1C(=O)/C(=C/c2cccc(Br)c2)SC1=S)Nc1ccccn1	25.1µM	n	n
Cc1nc2nc(NC(=O)c3ccc(C(C)(C)C)cc3)[nH]n2c(=O)c1C	n	n	x
CN(Cc1ccco1)c1ncncc1-c1ccccc1C(F)(F)F	n	n	x
COc1cc(N=c2ssnc2Cl)cc(OC)c1	16µM	n	n
COC(=O)c1c(-c2ccc(C)cc2)csc1NC(=S)NC(=O)c1ccc(F)cc1	13µM	n	n
COc1ccc(C2C(C(N)=O)=C(C)Nc3nc(SCc4ccccc4Cl)nn32)cc1OC (stereo not given)	n	n	x
Cc1cc(Cl)ccc1NS(=O)(=O)c1c(C(=O)N2CCCCCC2)c(C)n(C)c1C	u	n	x
SMILES	Cruzain noTriton	Cruzain Triton	NS1 function inh
O=C(CSc1nc(Cc2ccccc2)nc2ccccc12)Nc1nc2c(s1)CCCC2	25µM	n	n
Cc1cc(C)cc(NC(=S)NCc2cccs2)c1	n	n	n
OCc1ccc(-c2ccc(-c3ccc(CO)s3)o2)s1	u	n	x
Cc1cc(C)cc(OCCOCCn2c(-c3ccc(Cl)cc3)nc3ccccc3c2=O)c1	n	n	x
CCOC(=O)c1ccc(N2CCN(c3cccc(Cl)c3)CC2)c(NC(=O)Nc2ccc(Cl)cc2)c1	4µM	n	x
Cc1ccccc1C(=O)NC1(C(F)(F)F)N=C(c2ccccc2)N(Cc2ccccc2)C1=O (stereo not given)	n	n	x
CC(C)C(NC(=O)c1ccco1)C(=O)NCC(c1ccco1)N1CCCCC1 (stereo not given)	u	14µM	n
Cc1cc(OCc2ccc([N+](=O)[O-])cc2)c2c3c(c(=O)oc2c1)CCCC3	13µM	n	n
CCN1c2ccccc2-c2nc(SCC(=O)Nc3ccc(C)c(Cl)c3)ncc2S1(=O)=O	u	n	x
Cc1cc(Oc2nc3c(C)cccn3c(=O)c2/C=C(\C#N)S(=O)(=O)c2ccc(Cl)cc2)ccc1Cl	12.6µM	n	n
CC1CCCN(C(=O)Cn2nnc(-c3ccc(N(C)C)cc3)n2)C1 (stereo not given)	x	x	n
Cc1c(/C=N/NC(=O)c2cccnc2)c2ccccn2c1C(=O)c1ccc(F)cc1	u	n	n
Oc1ccc(Nc2nc(-c3ccccc3)nc3ccccc23)cc1	x	x	n
CC(C)CC(=O)C[C@H](O)C(Cl)(Cl)Cl	n	n	n
CC(C)CC(C(=O)OCC(=O)Nc1cccc(Cl)c1)N1C(=O)C2CC=CCC2C1=O (stereo not given)	n	14.1µM	n
